Records with an inconclusive call do not appear. The source made the active and inactive calls. Unless noted, calls come from the whole dose curve; as a rule, active = well fitted curve in the direction sought with a large enough effect in the repeat runs; inconclusive = weak or mixed curves; inactive = no such curve, though single readings can be large; an effect the other way counts as inactive or inconclusive.
Columns and labels:
[1] = qHTS assay to identify small molecule agonists of the estrogen receptor alpha (ER-alpha) signaling pathway in the presence of an antagonist - cell viability counter screen (AID 1259386);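 note: series mostly up to about 92 µM; cells exposed to compounds for 22 h at 37 °C before the viability read; nearly all actives have a fitted effect of over 30% in size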
Outline: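 Viability counter screen using VM7Luc4E2 (full-length ER-alpha, four ERE-luciferase). The cells were treated with compounds alongside ICI-182,780 10.0nM for 22hr, and live-cell protease fluorescence was quantified with CellTiter-Fluor.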

[2] = biological target: Progesterone receptor (Homo sapiens) (UniProt P06401); experiment: qHTS assay to identify small molecule agonists of the progesterone receptor (PR) signaling pathway (AID 1346784; calls by dose curve; note: nearly all actives have a fitted effect of over 30% in size)
Outline: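 PR-UAS-bla HEK 293T cells carrying a UAS-driven beta-lactamase reporter were seeded in medium with 2% charcoal-stripped FBS, preincubated 6 hr at 37C, then exposed to compounds in DMSO for 16 hr; agonism was read by LiveBLAzer B/G FRET fluorescence.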

[3] = qHTS assay to identify small molecule antagonists of the progesterone receptor (PR) signaling pathway - cell viability counter screen (AID 1346798); note: series mostly up to about 92 µM; nearly all actives have a fitted effect of over 50% in size
Outline: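 PR-UAS-bla HEK293T cells in medium with 2% charcoal-stripped FBS were treated with compounds plus R5020 for 16 hr at 37C. Cell viability was then read by CellTiter-Glo luminescence after 30 min at room temperature in the same wells.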

[4] = qHTS assay to identify small molecule agonists of the progesterone receptor (PR) signaling pathway - cell viability counter screen (AID 1346799; calls by dose curve; note: nearly all actives have a fitted effect of over 45% in size)
Outline: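 PR-UAS-bla HEK293T cells, 3,000 per well in medium with 2% charcoal-stripped FBS, were preincubated 6 hr at 37C, then exposed to compounds for 16 hr; viability was read as CellTiter-Glo luminescence after 30 min at room temperature.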

[5] = qHTS assay to identify small molecule antagonists of the TGF-beta/Smad signaling pathway - cell viability counter screen (AID 1346824); note: nearly all actives have a fitted effect of over 50% in size
Outline: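 SBE-bla HEK 293T cells were plated overnight at 37 C, then given compounds in DMSO plus TGF-beta1 (added as 0.25 ng/mL solution) for 5 hr. After the bla read, CellTiter-Glo was added to the same wells and luminescence read after 30 min at room temperature.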

[6] = qHTS assay to identify small molecule agonists of the TGF-beta/Smad signaling pathway - cell viability counter screen (AID 1346829); note: top concentration of the series differs between compounds; nearly all actives have a fitted effect of over 45% in size
Outline: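 SBE-bla HEK 293T cells plated overnight, compound exposure 5 hr at 37 C. Viability read in the same wells by CellTiter-Glo luminescence after 30 min at room temperature, following the beta-lactamase read.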

[7] = qHTS assay to identify small molecule agonists of the TGF-beta/Smad signaling pathway (AID 1346859; active = well fitted activation curve with a large enough effect in the signal ratio in the repeat runs, not every such curve was filed as active; the % refers to the signal ratio; note: series mostly up to about 77 µM)
Outline: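 HEK 293T cells stably carrying a beta-lactamase reporter driven by the Smad binding element were seeded overnight, exposed to DMSO-dissolved compounds for 5 hr at 37 C, 5% CO2, then loaded with FRET substrate for 2 hr at room temperature.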

[8] = biological target: Thyrotropin-releasing hormone receptor (Homo sapiens) (UniProt P34981); experiment: qHTS assay to identify small molecule antagonists of the thyrotropin-releasing hormone receptor (TRHR) signaling pathway (AID 1346877; active = well fitted inhibition curve with a large enough effect in the repeat runs, not every such curve was filed as active; note: series mostly up to about 51 µM)
Outline: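 Following an 18 h incubation at 37 °C and a 2 h calcium dye load, TRHR-HEK293 cells were exposed to compound (5 min, room temperature) and challenged with TRH, 1 nM final.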

[9] = biological target: Thyrotropin-releasing hormone receptor (Homo sapiens) (UniProt P34981); experiment: qHTS assay to identify small molecule agonists of the thyrotropin-releasing hormone receptor (TRHR) signaling pathway (AID 1346891; calls by dose curve; note: series mostly up to about 58 µM)
Outline: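 TRHR-expressing HEK293 cells were plated 18 h at 37 °C/5% CO2, loaded with calcium dye 2 h at 37 °C, then given compound in DMSO; fluorescence was read kinetically for 3 min at 1 s intervals.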

[10] = Human pregnane X receptor (PXR) small molecule agonists, qHTS cell viability counter screen (AID 1346977); note: nearly all actives have a fitted effect of over 50% in size
Outline: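 PXR-Luc HepG2 cells in medium with 5% charcoal-stripped FBS were pre-incubated 5hr, then exposed to compounds for 24hr at 37C. Viability was read in the same wells by CellTiter-Fluor fluorescence, reagent added after 23hr with a 1hr incubation.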

[11] = Caspase-3/7 induction in HepG2 cells by small molecules, qHTS assay (AID 1346978); note: nearly all actives have a fitted effect of over 15% in size
Outline: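 Wild-type HepG2 cells (2,000/well) were settled 5 h at 37 C, 5% CO2, then exposed to compounds in DMSO for 17 h. Caspase-3/7 activity was read by luminescence 30 min after adding Caspase-Glo 3/7 reagent at room temperature.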

[12] = Caspase-3/7 induction in CHO-K1 cells by small molecules, qHTS assay (AID 1346980); note: nearly all actives have a fitted effect of over 15% in size
Outline: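 Wild-type cells were seeded at 1,500 per well and settled 5 hr at 37 C, 5% CO2, then exposed to DMSO-dissolved compounds for 17 hr. Caspase-Glo 3/7 reagent was added, and luminescence was read after 30min at room temperature.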

[13] = Caspase-3/7 induction in HepG2 cells by small molecules, qHTS cell viability counter screen (AID 1346981); note: series mostly up to about 92 µM; nearly all actives have a fitted effect of over 30% in size
Outline: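 Viability determined by CellTiter-Fluor fluorescence in HepG2 wells also used for the luminescent Caspase-Glo 3/7 read. Compounds were present for 16 hr at 37 C, 5% CO2 before reagent addition.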

[14] = biological target: Acetylcholinesterase (Homo sapiens) (UniProt P22303); experiment: Acetylcholinesterase (AChE) small molecule antagonists: colormetric cell-based qHTS assay (AID 1347395; calls by dose curve; note: nearly all actives have a fitted effect of over 30% in size; note: potency is the fitted concentration of half-maximal effect)
Outline: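 SH-SY5Y cells, plated overnight at 37 C, were exposed to compounds for 30 min at 37 C and 5% CO2. Acetylthiocholine plus DTNB was then added, and thiocholine from endogenous AChE was quantified colorimetrically after 90 min at 37 C.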

[15] = biological target: Progesterone receptor (Homo sapiens) (UniProt P06401); experiment: qHTS assay to identify small molecule antagonists of the progesterone receptor (PR) signaling pathway (AID 1346795; active = well fitted inhibition curve with a large enough effect in the signal ratio in the repeat runs, not every such curve was filed as active; the % refers to the signal ratio)
Outline: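 PR-UAS-bla HEK293T cells carrying a UAS-driven beta-lactamase reporter were plated in medium with 2% charcoal-stripped FBS and rested 6 hr at 37C. Compounds were added with 1 nM R5020 (final) for 16 hr, then FRET substrate loaded 2 hr at room temperature.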

[16] = biological target: Nuclear receptor subfamily 1 group I member 2 (Homo sapiens) (UniProt O75469); experiment: Human pregnane X receptor (PXR) small molecule agonists, qHTS assay (AID 1346982); note: nearly all actives have a fitted effect of over 35% in size; note: potency is the fitted concentration of half-maximal effect
Outline: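 Compound-induced hPXR transactivation of a CYP3A4 luciferase reporter was scored in HepG2 PXR-Luc cells over 24 hr at 37 C, 5% CO2, by luminescence.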

[17] = Caspase-3/7 induction in CHO-K1 cells by small molecules, qHTS cell viability counter screen (AID 1346979); note: nearly all actives have a fitted effect of over 35% in size
Outline: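 Wild-type CHO-K1 cells were seeded at 1,500 per well, rested 5hr at 37 C, then exposed to compounds in DMSO. After 16hr, CellTiter-Fluor reagent was added and fluorescence read 1hr later as the viability measure.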

[18] = biological target: Nuclear receptor subfamily 1 group I member 2 (Rattus norvegicus) (UniProt Q9R1A7); experiment: Rat pregnane X receptor (rPXR) activation by small molecules, qHTS assay (AID 1346983); settings: rPXR luciferase reporter cells, One-Glo luminescence, 24 h; hits give high values; note: nearly all actives have a fitted effect of over 20% in size
Outline: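 Cell-based rPXR luciferase reporter assay, 2,000 cells per well, rested 5hr at 37 C before compound addition in DMSO, then 24 hr at 37 C. One-Glo reagent was added and luminescence read after 30 min at room temperature.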

[19] = biological target: Nuclear receptor subfamily 1 group I member 2 (Homo sapiens) (UniProt O75469); experiment: CYP3A4 induction through human pregnane X receptor (PXR) by small molecules, qHTS assay (AID 1346984); note: nearly all actives have a fitted effect of over 40% in size
Outline: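 Readings come from a luciferase reporter: DPX-2 cells, which are HepG2 cotransfected with PXR and a CYP3A4-promoter construct, were exposed to test compounds for 24 h at 37C before One-Glo detection.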

[20] = biological target: Nuclear receptor subfamily 1 group I member 2 (Homo sapiens) (UniProt O75469); experiment: Human pregnane X receptor (PXR) activation by small molecules, qHTS assay (AID 1346985); note: nearly all actives have a fitted effect of over 40% in size
Outline: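 DPX-2 cells (HepG2 co-transfected with a PXR response element and a CYP3A4-promoter luciferase construct) were seeded at 2,000 per well, rested 5 hr at 37C, then exposed to DMSO-dissolved compounds for 24 hr. Activation was read as luciferase luminescence.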
% is set by controls: 0 for no effect and ±100 for the full control effect.

Sequence of Thyrotropin-releasing hormone receptor (Homo sapiens) (P34981 whole entry, looked up): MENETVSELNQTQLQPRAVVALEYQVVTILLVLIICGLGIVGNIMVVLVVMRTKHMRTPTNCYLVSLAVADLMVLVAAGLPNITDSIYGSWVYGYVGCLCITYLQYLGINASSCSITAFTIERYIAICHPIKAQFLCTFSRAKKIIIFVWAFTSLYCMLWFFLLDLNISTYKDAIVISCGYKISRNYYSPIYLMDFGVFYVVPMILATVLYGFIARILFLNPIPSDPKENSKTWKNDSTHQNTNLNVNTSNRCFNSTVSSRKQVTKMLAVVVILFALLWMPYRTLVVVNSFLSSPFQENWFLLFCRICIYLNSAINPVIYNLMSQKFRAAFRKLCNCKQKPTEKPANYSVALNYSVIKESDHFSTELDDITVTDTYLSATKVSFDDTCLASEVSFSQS
Sequence of Acetylcholinesterase (Homo sapiens) (P22303 whole entry, looked up): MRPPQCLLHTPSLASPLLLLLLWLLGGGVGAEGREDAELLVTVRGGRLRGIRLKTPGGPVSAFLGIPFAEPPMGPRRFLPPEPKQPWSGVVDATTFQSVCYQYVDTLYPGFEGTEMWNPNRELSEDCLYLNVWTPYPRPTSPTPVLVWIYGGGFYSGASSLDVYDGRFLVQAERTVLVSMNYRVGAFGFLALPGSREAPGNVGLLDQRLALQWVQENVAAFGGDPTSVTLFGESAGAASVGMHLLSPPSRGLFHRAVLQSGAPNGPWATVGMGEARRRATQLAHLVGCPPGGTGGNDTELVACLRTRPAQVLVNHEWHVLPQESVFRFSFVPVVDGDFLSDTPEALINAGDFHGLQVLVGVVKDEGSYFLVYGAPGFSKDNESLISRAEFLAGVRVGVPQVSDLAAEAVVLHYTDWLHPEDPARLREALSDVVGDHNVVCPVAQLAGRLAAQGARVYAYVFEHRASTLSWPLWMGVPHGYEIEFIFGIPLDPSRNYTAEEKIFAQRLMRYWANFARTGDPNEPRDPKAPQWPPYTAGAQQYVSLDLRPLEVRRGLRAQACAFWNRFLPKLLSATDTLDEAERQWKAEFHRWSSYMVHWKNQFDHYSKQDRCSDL
Sequence of Nuclear receptor subfamily 1 group I member 2 (Rattus norvegicus) (Q9R1A7 whole entry, looked up): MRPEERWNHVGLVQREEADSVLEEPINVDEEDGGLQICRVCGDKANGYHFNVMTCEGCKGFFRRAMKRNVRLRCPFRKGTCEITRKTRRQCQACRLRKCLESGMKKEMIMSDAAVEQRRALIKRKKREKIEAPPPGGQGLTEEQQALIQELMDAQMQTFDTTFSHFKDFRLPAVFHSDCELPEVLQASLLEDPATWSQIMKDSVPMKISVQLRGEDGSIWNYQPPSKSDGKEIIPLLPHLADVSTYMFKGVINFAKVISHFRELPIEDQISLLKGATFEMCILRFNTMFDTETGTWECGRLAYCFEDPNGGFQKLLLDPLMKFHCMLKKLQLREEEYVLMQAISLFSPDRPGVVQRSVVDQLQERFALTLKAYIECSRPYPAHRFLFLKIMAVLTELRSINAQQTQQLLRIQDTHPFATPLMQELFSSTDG
Sequence of Progesterone receptor (Homo sapiens) (P06401 whole entry, looked up): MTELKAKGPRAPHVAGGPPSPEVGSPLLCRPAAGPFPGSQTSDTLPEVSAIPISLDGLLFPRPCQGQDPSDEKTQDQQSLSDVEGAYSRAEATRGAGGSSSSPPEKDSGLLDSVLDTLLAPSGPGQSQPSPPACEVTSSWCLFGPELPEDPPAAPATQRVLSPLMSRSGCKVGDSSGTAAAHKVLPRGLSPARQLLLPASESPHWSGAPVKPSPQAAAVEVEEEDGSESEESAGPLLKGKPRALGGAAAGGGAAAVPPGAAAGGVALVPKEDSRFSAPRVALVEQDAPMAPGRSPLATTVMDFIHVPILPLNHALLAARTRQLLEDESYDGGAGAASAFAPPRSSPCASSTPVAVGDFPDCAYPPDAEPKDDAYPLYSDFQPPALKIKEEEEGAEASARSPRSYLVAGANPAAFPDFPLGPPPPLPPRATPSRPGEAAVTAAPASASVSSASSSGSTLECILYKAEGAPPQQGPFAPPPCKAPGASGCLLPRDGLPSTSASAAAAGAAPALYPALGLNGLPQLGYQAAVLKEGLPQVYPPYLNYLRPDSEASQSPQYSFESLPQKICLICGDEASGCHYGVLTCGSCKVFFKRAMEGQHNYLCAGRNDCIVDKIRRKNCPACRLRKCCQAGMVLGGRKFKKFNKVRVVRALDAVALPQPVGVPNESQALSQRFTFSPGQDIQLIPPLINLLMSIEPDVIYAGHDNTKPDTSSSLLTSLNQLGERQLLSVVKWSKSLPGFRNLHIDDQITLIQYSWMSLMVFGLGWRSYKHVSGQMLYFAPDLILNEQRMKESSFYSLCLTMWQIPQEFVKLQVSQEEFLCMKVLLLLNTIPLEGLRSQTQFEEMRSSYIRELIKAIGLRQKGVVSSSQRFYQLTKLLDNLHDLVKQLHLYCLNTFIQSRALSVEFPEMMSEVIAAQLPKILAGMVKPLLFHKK
Sequence of Nuclear receptor subfamily 1 group I member 2 (Homo sapiens) (O75469 whole entry, looked up): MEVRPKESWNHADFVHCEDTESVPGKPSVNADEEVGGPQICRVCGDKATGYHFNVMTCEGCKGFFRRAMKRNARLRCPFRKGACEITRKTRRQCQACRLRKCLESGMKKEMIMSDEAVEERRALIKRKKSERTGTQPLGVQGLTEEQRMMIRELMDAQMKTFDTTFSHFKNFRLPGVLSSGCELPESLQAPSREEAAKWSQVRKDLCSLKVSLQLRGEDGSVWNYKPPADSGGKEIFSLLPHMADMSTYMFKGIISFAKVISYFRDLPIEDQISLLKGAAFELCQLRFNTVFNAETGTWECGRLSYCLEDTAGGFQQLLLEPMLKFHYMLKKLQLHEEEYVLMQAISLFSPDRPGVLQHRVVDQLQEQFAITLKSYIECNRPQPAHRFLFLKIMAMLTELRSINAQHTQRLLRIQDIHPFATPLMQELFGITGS

CCCCCCCCSC(=O)Oc1cc(Cl)nnc1-c1ccccc1
inactive: Potency [1] | Potency [2] | Potency [3] | Potency [4] | outcome [5] | Potency [6] | outcome [7] | Potency [8] | outcome [9] | Potency [10] | outcome [11] | outcome [12] | Potency [13] | Potency [14]

O=[N+]([O-])CCO
inactive: Potency [1] | Potency [15] | Potency [3] | Potency [4] | outcome [5] | Potency [6] | outcome [7] | Potency [8] | outcome [9] | Potency [10] | outcome [12] | Potency [13] | Potency [16] | Potency [14]

CC(C)C(C)(N)C#N (stereo not drawn)
inactive: Potency [1] | Potency [3] | Potency [4] | outcome [5] | Potency [6] | outcome [7] | Potency [8] | outcome [9] | outcome [11] | Potency [17] | outcome [12] | Potency [13] | Potency [16] | Potency [14]

O=[N+]([O-])c1cccc(CCl)c1
inactive: Potency [2] | Potency [15] | Potency [3] | Potency [4] | outcome [5] | Potency [6] | outcome [7] | Potency [8] | outcome [9] | Potency [10] | outcome [11] | outcome [12] | Potency [13]

N#CN
inactive: Potency [1] | Potency [15] | Potency [3] | Potency [4] | Potency [6] | outcome [7] | Potency [8] | outcome [9] | Potency [10] | outcome [11] | outcome [12] | Potency [13] | Potency [16] | max activation [18] 0.661% | Potency [19] | Potency [20] | Potency [14]

ClCC1CO1 (stereo not drawn)
inactive: Potency [1] | Potency [3] | Potency [4] | outcome [5] | Potency [6] | outcome [7] | Potency [8] | outcome [9] | Potency [10] | outcome [11] | Potency [17] | outcome [12] | Potency [13] | Potency [16] | max activation [18] -3.74% | Potency [19] | Potency [20] | Potency [14]

CCC(=O)c1ccc(Cl)cc1
inactive: Potency [2] | Potency [15] | Potency [3] | Potency [4] | outcome [5] | Potency [6] | outcome [7] | Potency [8] | outcome [9] | Potency [10] | outcome [11] | Potency [17] | outcome [12] | Potency [13] | Potency [16] | Potency [14]

CCC1(c2ccccc2)CCC(=O)NC1=O (stereo not drawn)
inactive: Potency [2] | Potency [15] | Potency [3] | Potency [4] | outcome [5] | Potency [6] | outcome [7] | Potency [8] | outcome [9] | Potency [10] | outcome [11] | Potency [17] | outcome [12] | Potency [13] | Potency [16] | max activation [18] -0.631% | Potency [19] | Potency [14]

CC(C)[C@]12CC(=O)[C@H](C)[C@H]1C2
inactive: Potency [1] | Potency [4] | outcome [5] | Potency [6] | outcome [7] | outcome [11] | Potency [17] | outcome [12] | Potency [13] | Potency [16] | Potency [14]

Brc1c(Br)c(Br)c(Br)c(Br)c1Br
inactive: activity change, negative = cytotoxicity [1] 2.08% [at 8.39 µM] | activity change, negative = cytotoxicity [3] -1.74% [at 8.39 µM] | activity change, negative = cytotoxicity [4] 33% [at 8.39 µM] | viability change, negative = cytotoxic [5] -1.01% [at 6.97 µM] | activity change, negative = cytotoxicity [6] -6.42% [at 6.97 µM] | activity change, negative = cytotoxicity [10] 1.06% [at 8.39 µM] | caspase activation [11] 0.467% [at 8.39 µM] | activity change, negative = cytotoxicity [17] 1.28% [at 8.39 µM] | caspase-3/7 activation [12] -0.0086% [at 8.39 µM] | activity change, negative = cytotoxicity [13] 7.69% [at 8.39 µM] | activation [16] 1.3% [at 8.39 µM] | activity, negative = inhibition [14] -5.69% [at 10.5 µM]

CCCCCCCC(=O)Cl
active: Potency [16] 61.6 µM
inactive: Potency [1] | Potency [15] | Potency [3] | Potency [4] | outcome [5] | Potency [6] | Potency [8] | outcome [9] | Potency [10] | outcome [11] | outcome [12] | Potency [13] | Potency [14]

CCCCCCC1CCOC1=O (stereo not drawn)
inactive: Potency [2] | Potency [15] | Potency [3] | Potency [4] | outcome [5] | Potency [6] | outcome [7] | Potency [8] | outcome [9] | Potency [10] | outcome [11] | Potency [17] | outcome [12] | Potency [13] | Potency [16] | Potency [14]

CC(C)(C)C(=O)Cl
inactive: Potency [1] | Potency [3] | Potency [4] | outcome [5] | Potency [6] | outcome [7] | Potency [8] | outcome [9] | Potency [10] | Potency [17] | outcome [12] | Potency [13] | Potency [16] | Potency [14]

CN1C(=O)COc2c(C(=O)NC3CN4CCC3CC4)cc(Cl)cc21 (stereo not drawn)
inactive: Potency [2] | Potency [15] | Potency [3] | Potency [4] | outcome [5] | Potency [6] | outcome [7] | Potency [8] | outcome [9] | Potency [10] | outcome [11] | Potency [17] | outcome [12] | Potency [13] | Potency [16] | max activation [18] -0.408% | Potency [19]
active: Potency [14] 38.9 µM

c1ccc2c(c1)CCNC2
inactive: Potency [1] | Potency [3] | Potency [4] | outcome [5] | Potency [6] | Potency [8] | outcome [9] | Potency [10] | outcome [11] | outcome [12] | Potency [13] | Potency [16] | Potency [14]

Cc1ccc(-c2nc3ccc(C)cn3c2CC(=O)N(C)C)cc1
active: Potency [16] 23.7 µM
inactive: Potency [2] | Potency [15] | Potency [3] | Potency [4] | outcome [5] | Potency [6] | outcome [7] | Potency [8] | outcome [9] | Potency [10] | outcome [11] | Potency [17] | outcome [12] | max activation [18] 1.42% | Potency [19] | Potency [20] | Potency [14]

CCN[C@@H](C)Cc1cccc(C(F)(F)F)c1
inactive: Potency [1] | Potency [3] | outcome [5] | Potency [6] | outcome [7] | Potency [8] | outcome [9] | Potency [10] | outcome [11] | Potency [17] | outcome [12] | Potency [13] | Potency [14]

Reference: PubChem BioAssay (Tox21)
